# KCNQ2 block: KCNQ2 (rat) channel inhibition; O88943; CHO-K1 KCNQ2, FluxOR thallium flux, 20 min; hits give low values; B-score at 10 µM; 1.1% of 310,000 active; AID 2156;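 active = fluorescence ratio B-score at most minus 3 library SDs, with starting brightness B-score within 2 library SDs, cut at about -5.5 in these data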
# KCNQ2 pot: KCNQ2 (rat) channel potentiation. CHO-K1 KCNQ2, FluxOR thallium flux fluorescence; hits give high values. B-score at 10 µM. O88943. 0.54% of 310,000 active;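 active = fluorescence ratio B-score at least 3 SD of library B-scores, with initial fluorescence B-score within 3 of them, cut at about 5.3 in these data; same plate scores as AID 2156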;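 also: B-score of peak minus minimum over baseline fluorescence ratio after K+ and Tl+ stimulus; positive B-score means potentiation of KCNQ2 with more thallium influx and brighter signal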
# Kir21 confirm: confirmation of mouse Kir2.1 potassium channel inhibitors; Tl flux remaining, % of negative control (hits give low values), % at 10 µM; 41% of 2,300 active; Kir2.1-expressing cells, FluxOR thallium flux fluorescence; hits give low values; shares compounds with KCNQ2 pot;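 active = Primary-screen hit whose thallium flux fell at least 3 control SD below untreated wells in both duplicates, with normal baseline fluorescence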
# HEK293 Tl flux: alters thallium flux in parental HEK293 cells, Kir2.1 counter-screen; shares compounds with KCNQ2 pot; FluxOR thallium flux fluorescence; 0% = unstimulated blank wells; FluxOR signal as % of negative control (100 = no effect), % at 10 µM; 19% of 2,300 active;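 active = dye signal at least 3 control SD above or below untreated wells in both duplicates, raw fluorescence within 3, either direction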;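 also: percent is based on the flux ratio of peak minus minimum fluorescence over baseline F0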
# CHO-K1 ctr: parental CHO-K1 activity in KCNQ2 potentiator counter-screen. shares compounds with KCNQ2 pot. activity increase over 3SD of controls, % at 10 µM. 43% of 1,200 active. parental CHO-K1 cells, FluxOR thallium flux fluorescence; zero = vehicle mean+3SD, 100% = vehicle-minus-blank window. AID 2282;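 active = signal rise of at least 3 SD above the untreated control mean, in both duplicate wells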;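 also: counter screen of KCNQ2 potentiator hits so any rise reflects channel-independent effects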
# KCNQ1 sel pot: human KCNQ1 counter-target activity of KCNQ2 potentiators; shares compounds with KCNQ2 pot; CHO KCNQ1 stable, FluxOR thallium flux fluorescence; beyond 3SD, as % of vehicle-control signal; activation over 3SD threshold, % at 10 µM; 28% of 1,200 active; AID 2283;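 active = fluorescence ratio rise of at least 3 SD of vehicle wells above their mean, in both replicate wells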
# KCNQ2 pot confirm: rat KCNQ2 channel potentiator confirmation | shares compounds with KCNQ2 pot | CHO-KCNQ2 cells, FluxOR thallium flux fluorescence | potentiation, less the hit threshold, % at 10 µM | 68% of 1,200 active | AID 2287;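 active = fluorescence ratio rising 3 SD or more over the vehicle control mean in both replicates, plus primary screen hit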;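 also: peak minus minimum thallium fluorescence divided by baseline after K/Tl stimulus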
# Kir21 spec: mouse Kir2.1 off-target activity of KCNQ2 potentiators; shares compounds with KCNQ2 pot; HEK293 Kir2.1, FluxOR thallium flux fluorescence; activity over 3SD threshold, % at 10 µM; 2% of 1,200 active;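 active = fluorescence ratio rise of at least 3 SD above the vehicle-control mean, seen in both replicates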
# KCNQ2 W236L pot: rat KCNQ2 W236L mutant potentiation by KCNQ2 potentiators. current increase over 3SD of negative controls (%), hits give high values, % at 25 µM. shares compounds with KCNQ2 pot. 10% of 940 active. CHO KCNQ2-W236L, automated patch clamp current;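 active = current increase at least 3 SD of the untreated controls above them in both duplicate recordings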
# Target sequence (O88943 whole entry W236L, looked up): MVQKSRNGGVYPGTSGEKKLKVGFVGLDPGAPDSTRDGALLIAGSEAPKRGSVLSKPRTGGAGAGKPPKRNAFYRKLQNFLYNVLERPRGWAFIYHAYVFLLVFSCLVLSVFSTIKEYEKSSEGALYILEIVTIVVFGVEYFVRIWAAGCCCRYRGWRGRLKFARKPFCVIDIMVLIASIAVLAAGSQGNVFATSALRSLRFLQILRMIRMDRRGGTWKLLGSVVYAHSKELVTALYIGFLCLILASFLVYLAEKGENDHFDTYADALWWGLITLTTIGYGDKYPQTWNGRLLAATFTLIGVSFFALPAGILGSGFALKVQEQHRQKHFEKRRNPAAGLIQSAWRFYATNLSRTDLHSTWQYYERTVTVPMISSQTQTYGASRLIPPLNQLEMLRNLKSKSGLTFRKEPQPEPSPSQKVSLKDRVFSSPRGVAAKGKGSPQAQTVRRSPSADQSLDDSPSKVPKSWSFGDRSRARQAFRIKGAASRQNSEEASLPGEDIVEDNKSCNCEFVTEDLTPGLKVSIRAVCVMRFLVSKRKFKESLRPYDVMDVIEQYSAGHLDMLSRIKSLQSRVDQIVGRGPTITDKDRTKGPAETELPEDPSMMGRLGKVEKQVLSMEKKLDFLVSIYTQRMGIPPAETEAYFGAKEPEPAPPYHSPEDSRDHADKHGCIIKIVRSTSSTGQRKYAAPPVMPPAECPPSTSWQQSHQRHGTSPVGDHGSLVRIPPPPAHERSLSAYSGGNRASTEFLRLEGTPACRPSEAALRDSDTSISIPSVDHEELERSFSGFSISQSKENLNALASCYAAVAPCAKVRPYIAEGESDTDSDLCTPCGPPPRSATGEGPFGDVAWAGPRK
# A number is an active result; – = inactive; · = no result shown. This is a sample that favours compounds with a hit; in the whole collection about 1.6% have one here.
SMILES,KCNQ2 block,KCNQ2 pot,Kir21 confirm,HEK293 Tl flux,others
CCOC(=O)CSc1nnc(CSc2nc3sc4c(c3c(=O)[nH]2)CCCC4)n1-c1ccccc1,–,·,·,·,
CSc1nnc(NC(=O)c2nc(S(=O)(=O)Cc3ccccc3)ncc2Cl)s1,–,14.2,–,–,CHO-K1 ctr=22.7;KCNQ1 sel pot=18.5;KCNQ2 pot confirm=83.4;Kir21 spec=–;KCNQ2 W236L pot=31.9%
Cc1noc(C)c1CSCC(=O)Nc1ccccc1N1CCCCC1,–,·,56.0%,76.0%,
CCc1nc2ccccc2n1CCc1ccccc1,–,·,·,·,
O=C(Cc1ccc(F)cc1)Nc1ccccc1N1CCCC1,–,10.8,59.0%,–,CHO-K1 ctr=2.5;KCNQ1 sel pot=–;KCNQ2 pot confirm=48.4;Kir21 spec=–;KCNQ2 W236L pot=–
CC(=O)N(CCP(=O)(c1ccccc1)c1ccccc1)Cc1ccco1,–,·,·,·,
Cc1cc(S(=O)(=O)NCc2ccco2)c(C)cc1Cl,–,·,·,·,
CC(=O)N1CCN(c2ccc(NS(=O)(=O)c3ccc(C)cc3)cc2)CC1,–,–,·,·,
COc1ccc(Nc2nnc(Cc3ccncc3)c3ccccc23)c(OC)c1,–,–,·,·,
Cc1cc(C(=O)CS(=O)(=O)c2ccc(Cl)cc2)cc(C)c1O,–,–,·,·,
Cc1cc(OC(=O)c2cccc(Cl)c2)c([N+](=O)[O-])c(=O)[nH]1,–,·,·,·,
Cc1cccc(NC(=O)C(C)SCc2nc3sc4c(c3c(=O)[nH]2)CCCC4)n1 (centres undefined),–,·,·,·,
CN1CCN(C2=Cc3ccc(Cl)cc3Sc3ccc(F)cc32)CC1,–,·,·,·,
COc1ccc(C(=O)NC2CC(C)(C)Cc3c2cnn3-c2ccccc2C)c(OC)c1OC (centres undefined),–,·,·,·,
CSc1ccc(CN(C)C(C)C(=O)NCc2ccccc2)cc1 (centres undefined),–,·,34%,–,
CCC(NC(=S)NCc1ccc(F)cc1)c1ccccc1 (centres undefined),–,–,57.5%,62.5%,
CCCn1c(=N)n(CC(O)c2ccc(C)cc2)c2ccccc21 (centres undefined),–,–,60%,–,
Oc1ccc(C2=NN(c3ccccc3)C(c3ccc(F)cc3)C2)cc1 (centres undefined),–,12,–,–,CHO-K1 ctr=3.9;KCNQ1 sel pot=–;KCNQ2 pot confirm=–;Kir21 spec=–
Cc1ccccc1OCCNc1cc(N2CCNCC2)ccc1[N+](=O)[O-],–,·,36%,–,
CC(=O)Nc1cc2c(cc1NC(=O)Cn1nc(-c3ccc4c(c3)OCCO4)ccc1=O)OCCO2,–,–,·,·,
Cc1c(Cl)cccc1NC(=O)CS(=O)(=O)c1ccccc1,–,·,·,·,
Cc1ccc(-n2ncc3c(=O)n(CC(=O)N(C(C)C)C(C)C)cnc32)cc1,–,–,·,·,
Cc1cccc(/C=N/NC(=O)Cc2ccc(Cl)cc2)c1O,–,7.2,–,69%,CHO-K1 ctr=–;KCNQ1 sel pot=7.6;KCNQ2 pot confirm=2.5;Kir21 spec=–;KCNQ2 W236L pot=–
CN(CC(=O)Nc1ccccc1C(F)(F)F)C(=O)COc1cccnc1[N+](=O)[O-],–,–,·,·,
COc1ccc(-c2nc3cc(C)ccn3c2NCc2ccc3c(c2)OCO3)cc1,–,·,·,·,
SMILES,KCNQ2 block,KCNQ2 pot,Kir21 confirm,HEK293 Tl flux,others
CCOC(=O)c1cn2nc(Oc3cccc(C(F)(F)F)c3)ccc2n1,–,–,·,·,
O=C(NCCc1ccccc1)C(=O)NCC1OCCCN1S(=O)(=O)c1cccs1 (centres undefined),–,·,·,·,
COC(=O)n1c(=S)oc2cc(Cl)ccc21,–,8.4,–,–,CHO-K1 ctr=28;KCNQ1 sel pot=–;KCNQ2 pot confirm=–;Kir21 spec=–;KCNQ2 W236L pot=–
COc1ccc(NC(=O)COc2cccc(-n3cnnn3)c2)cc1Cl,–,–,·,·,
COc1ccc2cc(C(=O)N3CCCC(Nc4ccc(F)cc4)C3)n(C)c2c1 (centres undefined),–,·,·,·,
Cc1nc(N2CCN(S(=O)(=O)c3ccccc3C#N)CC2)c2c(-c3cccs3)csc2n1,–,·,·,·,
COc1ccc(NC(=O)c2ccccc2OCc2ccc(F)cc2)c(OC)c1,–,·,·,·,
O=C(C1CC2C=CC1C2)N1CCN(c2ccccc2)CC1 (centres undefined),–,·,·,·,
CCN(CC(=O)NCc1ccc(Cl)cc1)C(=O)CSc1ccc(F)cc1,–,·,·,·,
O=C(OC1CCN(c2ncc(C(F)(F)F)cc2Cl)CC1)c1ccccc1,–,·,·,·,
O=C(c1ccc(F)cc1)N(NC(=O)C(O)(c1ccccc1)c1ccccc1)c1ccccc1,–,·,·,·,
O=C(Nc1cc(Cl)ccc1-n1cncn1)c1ccc([N+](=O)[O-])o1,–,–,·,·,
O=C(COc1ccc(S(=O)(=O)Nc2ccccc2)cc1)NCc1ccncc1,–,·,·,·,
CC(C)(C)C(=O)Nc1cc2c3c(c1)CCN3C(=O)CC2,–,–,·,·,
N#CC(c1cccc(C(F)(F)F)c1)(c1ncc(C(F)(F)F)cc1Cl)N1CCOCC1 (centres undefined),–,·,·,·,
CN(C)c1oc(/C=C/c2cccs2)nc1S(=O)(=O)c1ccccc1,–,·,·,·,
CSc1c(CC(=O)Nc2ccc(F)cc2)n(Cc2ccccc2)c2ccccc12,–,·,·,·,
O=C(N/C=C\c1ccccc1)NCc1ccc(Cl)cc1Cl,–,·,·,·,
Cc1ccc(C2CC2C(=O)NNC(=S)Nc2cccc(Cl)c2)cc1 (centres undefined),–,18,–,–,CHO-K1 ctr=–;KCNQ1 sel pot=–;KCNQ2 pot confirm=84;Kir21 spec=–;KCNQ2 W236L pot=–
O=[N+]([O-])c1cccc(S(=O)(=O)NCCc2ccccc2)c1,–,–,·,·,
Cc1ccc(-n2nnnc2SCc2ccccn2)cc1C,–,–,·,·,
O=C(CCCN1C(=O)C(c2ccccc2)Oc2cccnc21)Nc1ccccc1Cl (centres undefined),–,–,·,·,
COC(=O)c1cc(CSC(=N)N)ccc1OCCC(C)C,–,–,29%,–,
C=CCNCCCOc1ccc(Cl)cc1C(C)(C)C,–,·,27.5%,–,
C/C(=C\C(=O)c1ccccc1)NNC(=O)c1ccc(Cl)cc1,–,18,–,–,CHO-K1 ctr=–;KCNQ1 sel pot=–;KCNQ2 pot confirm=–;Kir21 spec=–;KCNQ2 W236L pot=–
SMILES,KCNQ2 block,KCNQ2 pot,Kir21 confirm,HEK293 Tl flux,others
CCCCn1c(N)c(N(CCOC)C(=O)Cn2c(=O)oc3ccccc32)c(=O)[nH]c1=O,–,·,·,·,
OCc1ccccc1SSc1ccccc1CO,–,·,·,·,
COC(=O)C(N)CCCCN (centres undefined),–,·,·,·,
CCN1C(=O)C(CC(=O)Nc2ccc(OC)cc2)N(CCc2ccccc2)C1=S (centres undefined),–,·,·,·,
Cc1ccnc2nc(C(=O)OCC(=O)c3c[nH]c4ccccc34)nn12,–,·,·,·,
CC1CCN(Cc2nnnn2CCCC(=O)NCCc2cnn(C)c2)CC1,–,–,·,·,
Cc1cccc(NC(=S)NCC(C)CSc2ccc(Cl)cc2)c1 (centres undefined),–,–,·,·,
Cc1ccc(C(=O)NCc2ccccn2)cc1Cl,–,·,·,·,
O=C(NC(=S)N1CCCCCC1)c1ccc(Cl)cc1Cl,–,9.1,–,238%,CHO-K1 ctr=27;KCNQ1 sel pot=6.1;KCNQ2 pot confirm=12;Kir21 spec=–;KCNQ2 W236L pot=–
CCCCC(=O)Nc1c(C)cc(C)cc1Cl,–,12.1,–,–,CHO-K1 ctr=–;KCNQ1 sel pot=–;KCNQ2 pot confirm=53.2;Kir21 spec=–;KCNQ2 W236L pot=–
